# Tests used:
# Assay in all cases: DAPPL (digital affinity profiling via proximity ligation, sequencing); 10 mM Tris-HCl pH 7.5, 50 mM NaCl, 1 mM DTT, 4% glycerol, room temperature, 30 min; GST-TFs on glutathione beads, 16-mer random dsDNA library, 0.1% formaldehyde crosslink after washing; high values mean tight binding
# FLI1 = biological target: T1, FLI1 (Homo sapiens, UniProt Q01543 1-452); conditions: protein: recombinant; tags: N-terminal GST; dsDNA, one strand shown
# T1 sequence: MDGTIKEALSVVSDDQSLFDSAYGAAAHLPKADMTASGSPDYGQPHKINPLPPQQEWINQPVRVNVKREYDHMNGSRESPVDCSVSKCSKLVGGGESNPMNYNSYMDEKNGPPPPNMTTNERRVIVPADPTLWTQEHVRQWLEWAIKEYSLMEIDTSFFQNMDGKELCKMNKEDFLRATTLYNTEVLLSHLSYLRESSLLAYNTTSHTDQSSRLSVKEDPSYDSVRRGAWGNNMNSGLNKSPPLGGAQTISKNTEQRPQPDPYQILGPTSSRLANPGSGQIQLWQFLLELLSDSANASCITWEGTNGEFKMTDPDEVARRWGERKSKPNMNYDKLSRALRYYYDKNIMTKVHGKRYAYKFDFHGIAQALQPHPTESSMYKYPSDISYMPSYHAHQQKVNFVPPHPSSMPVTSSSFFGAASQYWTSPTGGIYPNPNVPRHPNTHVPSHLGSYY
# How it was run: (§1)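 Human transcription factors carrying a GST fusion were produced in yeast, bound to glutathione beads, tagged with DNA barcodes and pooled together with a tag-only sample. Each pool was held with 200 nmole of a random double-stranded 16-mer DNA library in Tris/NaCl/DTT/glycerol buffer for 30 min at room temperature, then washed, crosslinked in 0.1% formaldehyde, proximity-ligated with BsaI/T4 ligase (1 h, 37 °C), PCR-amplified and sequenced on an Illumina NextSeq500. Binding signal is the read frequency of each hexamer for a given factor divided by its frequency in the tag-only sample.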
# ELK1 = biological target: T2, ELK1 (Homo sapiens, UniProt P19419 1-428); conditions: protein: recombinant; tags: N-terminal GST; dsDNA, one strand shown
# T2 sequence: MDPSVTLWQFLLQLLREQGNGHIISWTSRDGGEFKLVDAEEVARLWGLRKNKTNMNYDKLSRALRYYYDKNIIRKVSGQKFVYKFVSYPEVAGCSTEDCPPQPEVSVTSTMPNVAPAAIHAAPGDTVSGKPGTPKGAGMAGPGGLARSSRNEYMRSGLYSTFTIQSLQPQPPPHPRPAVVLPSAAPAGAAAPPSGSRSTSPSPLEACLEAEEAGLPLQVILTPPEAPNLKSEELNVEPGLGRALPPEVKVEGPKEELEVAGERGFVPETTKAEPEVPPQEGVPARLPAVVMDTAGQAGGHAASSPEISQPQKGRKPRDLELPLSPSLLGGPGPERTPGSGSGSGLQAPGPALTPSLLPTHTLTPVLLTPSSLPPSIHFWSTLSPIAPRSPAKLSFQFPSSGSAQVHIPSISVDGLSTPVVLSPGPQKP
# How it was run: as §1
# GABPA = biological target: T3, GABPA (Homo sapiens, UniProt Q06546 1-454); conditions: protein: recombinant; tags: N-terminal GST; dsDNA, one strand shown
# T3 sequence: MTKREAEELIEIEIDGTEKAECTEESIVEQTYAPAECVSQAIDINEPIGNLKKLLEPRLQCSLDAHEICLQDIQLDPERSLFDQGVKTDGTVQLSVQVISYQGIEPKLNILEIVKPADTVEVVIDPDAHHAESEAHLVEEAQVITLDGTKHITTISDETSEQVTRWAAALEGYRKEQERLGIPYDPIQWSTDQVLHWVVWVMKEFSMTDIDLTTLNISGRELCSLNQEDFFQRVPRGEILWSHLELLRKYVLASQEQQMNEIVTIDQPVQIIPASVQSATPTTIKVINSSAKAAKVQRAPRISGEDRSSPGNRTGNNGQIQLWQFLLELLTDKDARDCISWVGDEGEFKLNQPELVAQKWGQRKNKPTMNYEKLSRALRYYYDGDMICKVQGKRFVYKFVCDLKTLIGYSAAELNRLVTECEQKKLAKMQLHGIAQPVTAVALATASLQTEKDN
# How it was run: as §1
# ERG = biological target: T4, ERG (Homo sapiens, UniProt P11308 1-479); conditions: protein: recombinant; tags: N-terminal GST; dsDNA, one strand shown
# T4 sequence: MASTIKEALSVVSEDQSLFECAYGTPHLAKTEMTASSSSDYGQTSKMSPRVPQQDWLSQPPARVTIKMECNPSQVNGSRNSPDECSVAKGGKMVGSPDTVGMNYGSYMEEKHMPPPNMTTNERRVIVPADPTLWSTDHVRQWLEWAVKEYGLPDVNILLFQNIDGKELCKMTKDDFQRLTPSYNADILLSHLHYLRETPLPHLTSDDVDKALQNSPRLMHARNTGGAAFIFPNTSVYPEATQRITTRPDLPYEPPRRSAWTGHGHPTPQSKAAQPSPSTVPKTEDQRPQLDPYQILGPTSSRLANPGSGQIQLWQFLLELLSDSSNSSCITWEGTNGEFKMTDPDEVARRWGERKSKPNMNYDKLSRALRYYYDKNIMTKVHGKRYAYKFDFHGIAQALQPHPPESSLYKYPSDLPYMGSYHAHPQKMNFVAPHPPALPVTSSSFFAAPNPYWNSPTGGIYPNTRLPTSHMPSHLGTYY
# How it was run: as §1
# ELF1 = ELF1 (Homo sapiens, UniProt P32519 1-619); conditions: protein: recombinant; tags: N-terminal GST; dsDNA, one strand shown
# How it was run: as §1
# EHF = biological target: T5, EHF (Homo sapiens, UniProt Q9NZC4 1-300); conditions: protein: recombinant; tags: N-terminal GST; dsDNA, one strand shown
# T5 sequence: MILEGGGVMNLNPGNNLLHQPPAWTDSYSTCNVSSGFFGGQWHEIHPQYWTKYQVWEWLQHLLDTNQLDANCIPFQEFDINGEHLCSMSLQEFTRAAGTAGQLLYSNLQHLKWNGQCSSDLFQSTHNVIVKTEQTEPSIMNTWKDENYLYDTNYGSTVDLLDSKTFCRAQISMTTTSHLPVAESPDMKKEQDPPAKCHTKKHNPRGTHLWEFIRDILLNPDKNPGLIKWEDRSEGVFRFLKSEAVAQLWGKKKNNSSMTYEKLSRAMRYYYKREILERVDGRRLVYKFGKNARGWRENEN
# How it was run: as §1
# SPI1 = SPI1 (Homo sapiens, UniProt P17947 1-270); conditions: protein: recombinant; tags: N-terminal GST; dsDNA, one strand shown
# How it was run: as §1
# SPIB = SPIB (Homo sapiens, UniProt Q01892 1-262); conditions: protein: recombinant; tags: N-terminal GST; dsDNA, one strand shown
# How it was run: as §1
# ELK3 = biological target: T6, ELK3 (Homo sapiens, UniProt P41970 1-407); conditions: protein: recombinant; tags: N-terminal GST; dsDNA, one strand shown
# T6 sequence: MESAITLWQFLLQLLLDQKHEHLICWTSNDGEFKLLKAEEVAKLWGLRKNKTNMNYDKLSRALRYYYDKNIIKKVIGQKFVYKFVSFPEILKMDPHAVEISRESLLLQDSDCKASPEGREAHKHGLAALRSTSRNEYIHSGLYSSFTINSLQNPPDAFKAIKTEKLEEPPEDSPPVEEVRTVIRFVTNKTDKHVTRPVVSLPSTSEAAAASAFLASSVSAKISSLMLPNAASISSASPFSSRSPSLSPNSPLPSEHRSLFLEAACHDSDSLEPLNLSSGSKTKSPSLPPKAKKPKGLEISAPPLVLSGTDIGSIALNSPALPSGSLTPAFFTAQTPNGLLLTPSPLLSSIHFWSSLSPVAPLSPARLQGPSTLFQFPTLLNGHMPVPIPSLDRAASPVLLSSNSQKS
# How it was run: as §1
# FEV = biological target: T7, FEV (Homo sapiens, UniProt Q99581 1-238); conditions: protein: recombinant; tags: N-terminal GST; dsDNA, one strand shown
# T7 sequence: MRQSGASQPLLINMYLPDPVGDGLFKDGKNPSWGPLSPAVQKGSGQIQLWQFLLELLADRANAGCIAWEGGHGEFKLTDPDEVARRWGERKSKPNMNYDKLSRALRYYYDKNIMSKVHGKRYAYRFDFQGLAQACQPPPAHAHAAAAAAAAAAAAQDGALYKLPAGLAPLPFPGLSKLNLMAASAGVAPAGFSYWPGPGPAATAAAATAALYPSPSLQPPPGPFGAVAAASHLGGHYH
# How it was run: as §1
# ETV5 = ETV5 (Homo sapiens, UniProt P41161 1-510); conditions: protein: recombinant; tags: N-terminal GST; dsDNA, one strand shown
# How it was run: as §1
# HSF1 = HSF1 (Homo sapiens, UniProt Q00613 1-529); conditions: protein: recombinant; tags: N-terminal GST; chain copies: 3; dsDNA, one strand shown
# How it was run: as §1
# SPIC = biological target: T8, SPIC (Homo sapiens, UniProt Q8N5J4 1-248); conditions: protein: recombinant; tags: N-terminal GST; dsDNA, one strand shown
# T8 sequence: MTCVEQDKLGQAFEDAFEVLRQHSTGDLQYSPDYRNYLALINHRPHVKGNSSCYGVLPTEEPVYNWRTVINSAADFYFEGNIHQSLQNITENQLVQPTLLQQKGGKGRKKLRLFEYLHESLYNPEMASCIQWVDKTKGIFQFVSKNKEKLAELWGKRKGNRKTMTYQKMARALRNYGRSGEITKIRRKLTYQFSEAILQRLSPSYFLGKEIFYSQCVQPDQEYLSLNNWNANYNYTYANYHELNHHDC
# How it was run: as §1
# ELF4 = ELF4 (Homo sapiens, UniProt Q99607 1-663); conditions: protein: recombinant; tags: N-terminal GST; dsDNA, one strand shown
# How it was run: as §1
# ELK4 = biological target: T9, ELK4 (Homo sapiens, UniProt P28324-2 1-405); conditions: protein: recombinant; tags: N-terminal GST; dsDNA, one strand shown
# T9 sequence: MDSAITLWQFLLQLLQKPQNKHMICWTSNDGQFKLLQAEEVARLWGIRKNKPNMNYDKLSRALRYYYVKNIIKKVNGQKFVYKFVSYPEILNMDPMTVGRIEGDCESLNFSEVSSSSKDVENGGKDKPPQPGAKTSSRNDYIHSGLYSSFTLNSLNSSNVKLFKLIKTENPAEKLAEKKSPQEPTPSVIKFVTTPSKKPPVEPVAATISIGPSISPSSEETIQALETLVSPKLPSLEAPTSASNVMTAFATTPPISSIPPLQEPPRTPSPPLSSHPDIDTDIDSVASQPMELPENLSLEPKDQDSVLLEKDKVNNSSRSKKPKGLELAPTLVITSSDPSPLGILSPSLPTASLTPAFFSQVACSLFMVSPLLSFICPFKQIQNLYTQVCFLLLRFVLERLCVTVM
# How it was run: as §1
# ETV2 = biological target: T10, ETV2 (Homo sapiens, UniProt O00321 1-342); conditions: protein: recombinant; tags: N-terminal GST; dsDNA, one strand shown
# T10 sequence: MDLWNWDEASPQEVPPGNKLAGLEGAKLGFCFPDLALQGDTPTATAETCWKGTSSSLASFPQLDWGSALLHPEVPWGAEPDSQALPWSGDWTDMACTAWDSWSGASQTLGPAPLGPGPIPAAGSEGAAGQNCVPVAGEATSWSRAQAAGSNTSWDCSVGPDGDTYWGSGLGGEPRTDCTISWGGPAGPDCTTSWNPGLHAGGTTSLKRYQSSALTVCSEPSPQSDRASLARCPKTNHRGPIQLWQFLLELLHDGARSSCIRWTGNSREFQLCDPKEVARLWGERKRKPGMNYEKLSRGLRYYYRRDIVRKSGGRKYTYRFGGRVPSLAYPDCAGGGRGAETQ
# How it was run: as §1
# ELF3 = biological target: T11, ELF3 (Homo sapiens, UniProt P78545 1-371); conditions: protein: recombinant; tags: N-terminal GST; dsDNA, one strand shown
# T11 sequence: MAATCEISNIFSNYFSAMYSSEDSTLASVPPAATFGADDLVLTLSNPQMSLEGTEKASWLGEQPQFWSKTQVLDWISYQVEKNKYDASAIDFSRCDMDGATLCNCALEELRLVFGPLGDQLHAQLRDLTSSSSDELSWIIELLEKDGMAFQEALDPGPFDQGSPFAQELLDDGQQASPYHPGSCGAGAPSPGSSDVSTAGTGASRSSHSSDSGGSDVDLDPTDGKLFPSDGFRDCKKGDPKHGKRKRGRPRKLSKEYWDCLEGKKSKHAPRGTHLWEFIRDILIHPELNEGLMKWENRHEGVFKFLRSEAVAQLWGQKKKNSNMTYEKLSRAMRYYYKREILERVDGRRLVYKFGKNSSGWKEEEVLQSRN
# How it was run: as §1
# CRX = CRX (Homo sapiens, UniProt O43186 1-299); conditions: protein: recombinant; tags: N-terminal GST; dsDNA, one strand shown
# How it was run: as §1
# ETV1 = ETV1 (Homo sapiens, UniProt P50549 1-477); conditions: protein: recombinant; tags: N-terminal GST; dsDNA, one strand shown
# How it was run: as §1
# Sequence of ETV1 (P50549 whole entry): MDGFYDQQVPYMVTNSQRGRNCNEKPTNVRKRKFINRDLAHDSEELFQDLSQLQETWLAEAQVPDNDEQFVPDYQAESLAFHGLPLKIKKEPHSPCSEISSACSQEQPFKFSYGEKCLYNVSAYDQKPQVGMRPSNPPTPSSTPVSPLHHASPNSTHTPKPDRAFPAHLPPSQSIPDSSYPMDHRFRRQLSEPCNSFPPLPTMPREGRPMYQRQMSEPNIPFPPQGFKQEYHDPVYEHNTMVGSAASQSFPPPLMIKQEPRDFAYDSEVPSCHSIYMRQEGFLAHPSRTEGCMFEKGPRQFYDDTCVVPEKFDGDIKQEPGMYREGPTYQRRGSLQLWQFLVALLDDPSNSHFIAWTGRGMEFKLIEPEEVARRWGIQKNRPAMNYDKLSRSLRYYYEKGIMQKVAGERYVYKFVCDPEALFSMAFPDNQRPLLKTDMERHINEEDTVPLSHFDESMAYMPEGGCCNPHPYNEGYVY
# Sequence of ELF4 (Q99607 whole entry): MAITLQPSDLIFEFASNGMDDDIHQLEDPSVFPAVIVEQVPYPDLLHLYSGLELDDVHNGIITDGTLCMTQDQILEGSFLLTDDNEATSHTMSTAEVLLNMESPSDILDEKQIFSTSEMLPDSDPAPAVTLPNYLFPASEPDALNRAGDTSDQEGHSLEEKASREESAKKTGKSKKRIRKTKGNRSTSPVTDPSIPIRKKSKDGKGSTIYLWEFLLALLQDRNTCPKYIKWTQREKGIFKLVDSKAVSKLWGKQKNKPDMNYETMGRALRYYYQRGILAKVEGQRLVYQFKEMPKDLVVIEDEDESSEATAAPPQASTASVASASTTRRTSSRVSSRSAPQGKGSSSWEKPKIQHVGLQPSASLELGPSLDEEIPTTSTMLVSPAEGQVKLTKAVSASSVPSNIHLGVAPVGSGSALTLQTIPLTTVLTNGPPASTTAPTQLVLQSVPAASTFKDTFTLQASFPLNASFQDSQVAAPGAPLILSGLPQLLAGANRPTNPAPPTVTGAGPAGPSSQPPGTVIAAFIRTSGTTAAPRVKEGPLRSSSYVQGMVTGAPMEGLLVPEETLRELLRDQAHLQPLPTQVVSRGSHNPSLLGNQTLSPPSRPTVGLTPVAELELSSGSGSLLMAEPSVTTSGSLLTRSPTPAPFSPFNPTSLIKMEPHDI
# Sequence of CRX (O43186 whole entry): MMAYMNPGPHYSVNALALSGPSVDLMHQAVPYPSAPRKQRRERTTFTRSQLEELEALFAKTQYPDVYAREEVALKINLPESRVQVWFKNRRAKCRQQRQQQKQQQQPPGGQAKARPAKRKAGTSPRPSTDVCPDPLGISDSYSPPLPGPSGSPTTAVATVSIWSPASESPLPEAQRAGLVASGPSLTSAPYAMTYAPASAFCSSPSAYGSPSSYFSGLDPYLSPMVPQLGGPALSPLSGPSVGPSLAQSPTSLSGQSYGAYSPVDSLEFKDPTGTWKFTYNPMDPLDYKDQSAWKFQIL
# Sequence of SPIB (Q01892 whole entry): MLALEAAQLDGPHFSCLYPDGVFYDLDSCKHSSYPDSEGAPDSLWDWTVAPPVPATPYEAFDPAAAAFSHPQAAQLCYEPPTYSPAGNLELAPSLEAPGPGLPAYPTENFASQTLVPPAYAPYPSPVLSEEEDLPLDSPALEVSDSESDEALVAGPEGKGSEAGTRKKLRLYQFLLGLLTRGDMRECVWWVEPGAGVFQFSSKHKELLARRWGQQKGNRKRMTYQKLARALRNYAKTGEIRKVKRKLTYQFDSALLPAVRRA
# Sequence of HSF1 (Q00613 whole entry): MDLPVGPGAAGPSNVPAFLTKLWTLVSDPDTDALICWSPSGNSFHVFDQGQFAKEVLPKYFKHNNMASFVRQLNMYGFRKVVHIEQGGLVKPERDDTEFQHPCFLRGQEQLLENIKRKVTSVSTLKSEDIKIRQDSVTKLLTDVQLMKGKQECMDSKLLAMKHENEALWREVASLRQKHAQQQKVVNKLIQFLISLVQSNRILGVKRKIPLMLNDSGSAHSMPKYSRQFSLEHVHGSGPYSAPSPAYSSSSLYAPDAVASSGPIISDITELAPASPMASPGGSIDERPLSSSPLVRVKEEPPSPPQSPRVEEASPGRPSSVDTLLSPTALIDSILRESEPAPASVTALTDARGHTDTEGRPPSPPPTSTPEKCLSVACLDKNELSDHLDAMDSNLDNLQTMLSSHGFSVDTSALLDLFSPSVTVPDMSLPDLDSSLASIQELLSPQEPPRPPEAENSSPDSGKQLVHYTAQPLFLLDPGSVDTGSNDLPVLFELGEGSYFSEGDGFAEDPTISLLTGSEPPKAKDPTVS
# Sequence of ELF1 (P32519 whole entry): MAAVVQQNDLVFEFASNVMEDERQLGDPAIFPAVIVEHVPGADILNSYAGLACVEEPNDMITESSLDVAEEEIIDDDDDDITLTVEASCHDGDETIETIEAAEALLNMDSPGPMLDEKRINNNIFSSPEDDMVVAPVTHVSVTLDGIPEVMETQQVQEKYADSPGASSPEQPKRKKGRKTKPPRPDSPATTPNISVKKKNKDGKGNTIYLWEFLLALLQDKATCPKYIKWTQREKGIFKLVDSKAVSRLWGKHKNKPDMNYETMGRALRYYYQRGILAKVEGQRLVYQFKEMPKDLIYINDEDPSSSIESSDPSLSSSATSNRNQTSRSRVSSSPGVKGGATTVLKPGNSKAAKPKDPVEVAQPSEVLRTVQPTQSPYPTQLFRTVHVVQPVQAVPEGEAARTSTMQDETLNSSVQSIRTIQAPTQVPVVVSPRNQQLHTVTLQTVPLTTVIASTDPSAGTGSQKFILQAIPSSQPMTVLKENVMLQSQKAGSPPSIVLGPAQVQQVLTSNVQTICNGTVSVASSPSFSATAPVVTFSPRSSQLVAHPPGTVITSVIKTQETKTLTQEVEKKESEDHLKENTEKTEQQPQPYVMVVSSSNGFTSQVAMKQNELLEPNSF
# Sequence of ETV5 (P41161 whole entry): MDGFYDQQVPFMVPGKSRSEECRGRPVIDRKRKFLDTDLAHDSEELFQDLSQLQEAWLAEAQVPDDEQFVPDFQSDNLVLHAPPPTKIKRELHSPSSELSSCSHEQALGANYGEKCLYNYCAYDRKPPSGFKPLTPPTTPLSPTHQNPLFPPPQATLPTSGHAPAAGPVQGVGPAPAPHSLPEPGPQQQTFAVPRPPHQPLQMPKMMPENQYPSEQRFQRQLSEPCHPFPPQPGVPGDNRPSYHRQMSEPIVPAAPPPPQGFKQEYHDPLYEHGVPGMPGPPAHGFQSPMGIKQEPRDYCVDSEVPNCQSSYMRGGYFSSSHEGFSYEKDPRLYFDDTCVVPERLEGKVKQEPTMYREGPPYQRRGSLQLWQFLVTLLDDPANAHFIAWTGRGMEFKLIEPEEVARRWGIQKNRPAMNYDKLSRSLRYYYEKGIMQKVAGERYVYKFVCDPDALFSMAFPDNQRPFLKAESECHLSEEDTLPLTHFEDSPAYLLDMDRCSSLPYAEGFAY
sequence,measurement,setting,value
TCCTGA,binding signal,FLI1,"1.43 fold enrichment (6-mer frequency, TF over GST control)"
same,binding signal,ELK1,"1.45 fold enrichment (6-mer frequency, TF over GST control)"
same,binding signal,GABPA,"1.47 fold enrichment (6-mer frequency, TF over GST control)"
same,binding signal,ERG,"1.5 fold enrichment (6-mer frequency, TF over GST control)"
same,binding signal,ELF1,"1.41 fold enrichment (6-mer frequency, TF over GST control)"
same,binding signal,EHF,"1.45 fold enrichment (6-mer frequency, TF over GST control)"
same,binding signal,SPI1,"1.47 fold enrichment (6-mer frequency, TF over GST control)"
same,binding signal,SPIB,"1.46 fold enrichment (6-mer frequency, TF over GST control)"
same,binding signal,ELK3,"1.54 fold enrichment (6-mer frequency, TF over GST control)"
same,binding signal,FEV,"1.31 fold enrichment (6-mer frequency, TF over GST control)"
same,binding signal,ETV5,"1.53 fold enrichment (6-mer frequency, TF over GST control)"
same,binding signal,HSF1,"1.57 fold enrichment (6-mer frequency, TF over GST control)"
same,binding signal,SPIC,"1.32 fold enrichment (6-mer frequency, TF over GST control)"
same,binding signal,ELF4,"1.39 fold enrichment (6-mer frequency, TF over GST control)"
same,binding signal,ELK4,"1.29 fold enrichment (6-mer frequency, TF over GST control)"
same,binding signal,ETV2,"1.66 fold enrichment (6-mer frequency, TF over GST control)"
same,binding signal,ELF3,"1.39 fold enrichment (6-mer frequency, TF over GST control)"
same,binding signal,CRX,"1.25 fold enrichment (6-mer frequency, TF over GST control)"
same,binding signal,ETV1,"1.49 fold enrichment (6-mer frequency, TF over GST control)"
